Source: PubChem (National Center for Advancing Translational Sciences (NCATS))
ALDH1A1 inh: ALDH1A1 (human) enzyme inhibition; Purified ALDH1A1, NADH fluorescence, propionaldehyde substrate; Potency, µM (series often up to 75.3 µM), inactives show at the highest dose activity, negative = inhibition, hits mostly inhibitors; P00352; 7.3% of 220,000 active; active means well fitted inhibition curve with a large enough effect, not every such curve was filed as active; inconclusive means small, poorly fitted or top-dose-only effect, or another doubt; inactive means no such curve, though single readings can be large or run the other way;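 further: potency means the concentration at half of the fitted maximal effect; plate controls were no enzyme wells and a reference inhibitor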
Target sequence (P00352 whole entry, looked up): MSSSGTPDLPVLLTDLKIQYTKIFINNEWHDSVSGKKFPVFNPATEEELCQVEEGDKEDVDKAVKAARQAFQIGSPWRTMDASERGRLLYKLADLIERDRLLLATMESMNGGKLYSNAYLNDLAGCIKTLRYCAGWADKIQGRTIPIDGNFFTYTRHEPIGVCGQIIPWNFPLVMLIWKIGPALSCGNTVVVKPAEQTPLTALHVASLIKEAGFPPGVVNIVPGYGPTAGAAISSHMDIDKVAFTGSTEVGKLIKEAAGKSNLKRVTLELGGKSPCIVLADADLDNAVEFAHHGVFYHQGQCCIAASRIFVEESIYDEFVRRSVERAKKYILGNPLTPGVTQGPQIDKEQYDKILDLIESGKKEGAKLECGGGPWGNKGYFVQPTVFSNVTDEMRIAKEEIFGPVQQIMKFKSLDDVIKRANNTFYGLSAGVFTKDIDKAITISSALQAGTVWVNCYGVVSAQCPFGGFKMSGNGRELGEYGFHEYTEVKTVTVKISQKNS
CBFb-RUNX1 inh: inhibitors of human CBF-beta and RUNX1 interaction | 230,000 tested, under 10 active | Q01196+Q13951 | Potency, µM (top dose mostly 59.8 µM), for the others: top-dose activity, negative = inhibition, most hits filed as inhibitors | AlphaScreen CBFb-His/RUNX1-biotin binding, biochemical; further: % of control where 0% means no effect
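Bead-based AlphaScreen assay; binding partners His-tagged CBF-beta and biotinylated RUNX1 at 30 nM each. Compound exposure 15 min after a 20-min protein preincubation; bead step 90 min; all steps at room temperature.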
PNC assembly inh: inhibitors of perinucleolar compartment assembly; PC3M PTB-GFP, PNC prevalence imaging, 16 h; hits give low values; activity change (PNC), negative = inhibition, % at 10 µM; 3.1% of 140,000 active; AID 2417;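 active means readout at or below -70, meaning at least 70% loss of cells showing the perinucleolar compartment, a nuclear body marking cancer cells; inconclusive means readout between -30 and a set limit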;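 further: plate controls were DMSO wells for no effect and camptothecin positive control wells for full effect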
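Read-out is percentage of cells bearing a perinucleolar compartment, from automated 20x imaging of fixed, Hoechst-stained PC3M PTB-GFP cells. Cells were seeded 4 h, then exposed 16 h to compound (23 nl of library stock) in duplicate plates.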
HttQ103 aggreg: inhibitors of mutant huntingtin aggregate formation in PC12 cells; PC12 HttQ103-GFP aggregates, Acumen cytometry, 40 h; Potency, µM (series often up to 46.1 µM), for the others: at the highest dose activity change, negative = inhibition, actives largely listed as inhibitors; 1.1% of 220,000 active; AID 1688; further: potency means the concentration at half of the fitted maximal effect; on the % scale 0 is the no-effect control and ±100 the full control effect; nearly all actives have a fitted effect of over 60% in size
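Compounds (qHTS titration) were added to PC12 cells expressing an ecdysone-driven HTT exon 1 Q103–GFP fusion after induction with 100 nM tebufenozide. Aggregate formation was measured as GFP objects in cell lysates.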
HPGD block: blocks human HPGD enzyme activity; P15428; purified HPGD, NADH fluorescence kinetic, PGE2 substrate; Potency, µM, for the others: at the top dose activity change, negative = inhibition, most hits filed as inhibitors; 4.3% of 150,000 active; AID 894; active means well fitted inhibition curve with a large enough effect, not every such curve was filed as active; inconclusive means small, poorly fitted or top-dose-only effect, or another doubt; inactive means no such curve, though single readings can be large or run the other way; further: potency means the concentration at half of the fitted maximal effect; on the % scale 0 is the no-effect control and ±100 the full control effect
Target sequence (P15428 whole entry, looked up): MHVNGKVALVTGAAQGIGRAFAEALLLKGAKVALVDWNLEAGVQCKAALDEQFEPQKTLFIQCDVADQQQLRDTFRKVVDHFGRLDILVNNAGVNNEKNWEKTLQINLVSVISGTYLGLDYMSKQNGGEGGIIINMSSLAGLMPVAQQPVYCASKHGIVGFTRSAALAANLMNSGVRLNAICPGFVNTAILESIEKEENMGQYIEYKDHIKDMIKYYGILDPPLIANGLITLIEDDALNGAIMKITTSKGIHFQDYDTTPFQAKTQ
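NADH formation kinetics: reaction with 30 uM PGE2 and 1 mM NAD+ (final), 20 nM enzyme, Tris-HCl pH 8 with Tween 20, after 15 min compound preincubation at room temperature. Fluorescence change, last versus first of five reads.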
HTT ATP protect: cytoprotection in Huntington HTT-Q103 PC12 cell model; PC12 HTT-Q103 induced, cytoprotection, ATP luminescence, 40 h; Potency, µM (highest dose often 56.4 µM), for the others: cytoprotection (ATP increase), hits mostly activators; 0.14% of 230,000 active; AID 1471; further: potency means the concentration at half of the fitted maximal effect; % of control where 0% means no effect; nearly all actives have a fitted effect of over 45% in size
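ATP quantification (ATPlite) reports survival of PC12 cells in which tebufenozide, 100 nM final, switches on Htt exon 1 with 103 glutamines linked to GFP; compounds are titrated.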
The depositor's hits bear a star; ? = inconclusive; . = no result shown; ! = repeats disagree; [ ] = remark or other dose. Rows were chosen to be rich in hits. Some 11% of all compounds tested hit in one or more screens of this group. Unless noted, the call rests on the fitted dose curve; in most records, active means well fitted curve in the direction sought with a large enough effect; inconclusive means small, poorly fitted or top-dose-only effect, or another doubt; inactive means no such curve, though single readings can be large; an effect the other way counts as inactive or inconclusive.

SMILES | ALDH1A1 inh | CBFb-RUNX1 inh | PNC assembly inh | HttQ103 aggreg | HPGD block | HTT ATP protect
CCC(C(=O)Nc1cc(C(=O)Nc2cc(C)ccn2)ccc1Cl)c1ccccc1 (configuration not stated) | ? | -3% | 5 | -11% | ? | 4%[10 µM]
O=C(c1ccc(F)cc1)c1cnc(Nc2ccccc2)s1 | -2% | -1% | . | -3% | . | -131%
CCc1cccc2c(C(=O)COC(=O)c3nn(C)c(=O)c4ccccc34)c[nH]c12 | ? | -2% | -109* | -23% | ? | -11%
O=c1c2ccccc2nc(-c2ccco2)n1CCCn1ccnc1 | 8% | 0% | -7 | 18% | -12% | -4%
COc1cc2c(cc1OC)CN(c1ccc(-c3ccccc3OC)nn1)CC2 | -2% | -16% | -17 | -15% | 35µM* | -64%
CC1(C)CC(=O)C(C=Nc2ccccc2)=C(O)C1 | 3% | 2% | -19 | 4% | . | 2%
COc1ccc(C(=O)COC(=O)CNS(=O)(=O)c2ccc(C)cc2)cc1 | -10% | -1% | -22 | 25µM* | 3% | 2%[10 µM]
CC(O)Cn1cnc2c1c(=O)n(C)c(=O)n2C (configuration not stated) | 5% | 6% | -115* | 24% | 0% | .
O=C(OCC(=O)N1CCCC1)c1ccc(NS(=O)(=O)c2cccs2)cc1O | ? | 11% | . | -9% | . | -12%
CC1(C)CC(=O)C(C=Nc2ccc(NC3=C(C#N)C(=O)CC(C)(C)C3)cc2)=C(O)C1 | 7.1µM* | 1% | . | 17% | . | -35%
O=C(CSc1nc2ccccc2s1)Nc1cc(C(=O)O)cc(C(=O)O)c1 | 0% | 2% | . | -11% | . | 1%
COc1cccc(NC(=O)/C=C/c2ccco2)c1 | 25µM* | ? | . | 25% | . | 0%[10 µM]
O=C1CC(c2ccccc2)Cc2nc3nc(C(F)(F)F)nn3cc21 (configuration not stated) | ? | 9% | ? | 13µM* | -16% | -7%
CCCN1CCN(C(=O)CCCn2c(C)c3cnn(-c4ccccc4)c(=O)c3c2C)CC1 | 28µM* | 0% | 7 | -3% | -7% | -7%
O=c1c(-c2ccco2)[n+]([O-])c2ccccc2n1OCc1ccccc1 | 22µM* | 1% | 10 | 5%[9.22 µM] | ? | -1%
Nc1nc(Cn2nnc(-c3ccccc3Cl)n2)nc(N2CCOCC2)n1 | -2% | 5% | -7 | -9% | -5% | 12%
O=C(Nc1ccc(Br)cc1)c1ccccc1CC[N+](=O)[O-] | ? | 10% | ? | -16% | -27% | 15%[10 µM]
Cc1ccc(-c2c3c([nH]c(=S)c2C#N)CCCC3)o1 | 7.9µM* | ? | -5 | 22% | 8.9µM* | -1%
COCC(=O)NC1CCN(CC(=O)Nc2ccccc2[N+](=O)[O-])CC1 | -13% | -4% | . | -10%[9.22 µM] | . | 0%[10 µM]
CCN1C(=O)C(CC(=O)Nc2ccc(C)cc2C)Nc2cc(S(=O)(=O)N(C)C)ccc21 (configuration not stated) | 28µM* | 4% | . | -2% | . | .
CN[C@]1(C)[C@@H]2CC[C@@H](C2)C1(C)C | . | . | . | . | . | -1%[1.9 µM]
COc1cccc(CNC(=O)CCS(=O)(=O)c2cccc3nonc23)c1 | ? | 8% | 33 | -5% | -4% | 9%
CCOC(=O)C1(C(=O)O)NC(=O)CC1c1ccccc1 (configuration not stated) | -8% | -1% | -95* | 11% | -8% | -11%
CC(=O)Nc1ccc(OCCOc2ccc([N+](=O)[O-])cc2)cc1 | . | 2% | . | 9%[9.22 µM] | . | 14%[10 µM]
O=C(O)c1ccccc1C(=O)c1cccs1 | 5% | 1% | ? | -3% | -10% | -13%
SMILES | ALDH1A1 inh | CBFb-RUNX1 inh | PNC assembly inh | HttQ103 aggreg | HPGD block | HTT ATP protect
On1onc2c3cc(-c4ccccc4)nc3ccc21 | 18µM* | -20% | -9 | -14% | -13% | -3%
COC(=O)N1CCC[C@@]2(CCN(c3ccccn3)C2)C1 | ? | . | . | . | ? | -48%
COc1ccc(/C=C/C(=O)c2ccc(C)c([N+](=O)[O-])c2)cc1O | 22µM* | -1% | 43 | -19% | 22µM* | -2%[10 µM]
CN(C)Cc1c(O)ccc2c(-c3ccccc3)cc(=O)oc12 | ? | 2% | . | 13%[9.22 µM] | . | 8%[10 µM]
CCOC(=O)C1=C(NC(=S)NC(=O)c2ccccc2)c2ccccc2CC1C(C)C (configuration not stated) | 15µM* | 0% | -96* | -20% | -15% | 7%[10 µM]
COc1ncc2nc(-c3cn(C)c4ccccc34)c(=O)n(CCc3ccccc3)c2n1 | 15% | . | . | . | . | 10%
C[C@H](C(=O)c1ccccc1)C(c1ccccc1)N1CCOCC1 (some centres not stated) | ? | . | . | . | -29% | .
Cc1nc(C)c(C(=O)C2=C(O)C(=O)N(CCN3CCOCC3)C2c2cccnc2)s1 (configuration not stated) | -3% | 8% | ? | -6% | -16% | -3%[0.074 µM]
CC(C)Sc1nc2c(c(=O)[nH]c(=O)n2C)n1CCc1ccccc1 | ? | -3% | ? | -1% | -13% | 10%[10 µM]
COc1ccc(-c2nsc(C(=O)N(c3ccc(F)cc3)C(C(=O)NC3CCCC3)c3ccc(OC)cc3)c2N)cc1 (configuration not stated) | -9% | 3% | ? | -20% | ? | -40%
CC(O)c1cccc2cc(C(O)CNC(C)(C)C)oc12 (configuration not stated) | . | 4% | . | . | . | .
CC(=O)c1ccc(OC2C=CC(C#Cc3ccc(Br)cc3)OC2CO)cc1 (configuration not stated) | ? | 3%[13.1 µM] | . | . | . | -8%[10 µM]
CC(SCC(=O)Nc1ccc(S(=O)(=O)N2CCCCC2)cc1)C(=O)O (configuration not stated) | 28µM* | -1% | -7 | -4% | -2% | 3%
S=C(Nc1ccccc1)NC1CCN(Cc2ccccc2)CC1 | 14µM* | -3% | . | 3%[9.22 µM] | . | 29%[10 µM]
CSc1cccc(NC(=O)/C=C/c2ccco2)c1 | 3.2µM* | -7% | . | 13% | . | -30%
CCCNC(=O)CC(NS(=O)(=O)c1ccc(OC)cc1)c1ccco1 (configuration not stated) | -11% | 10% | . | 1% | . | 0%
CC(=C/C=C/C(C)=C/C=C/C=C(C)/C=C/C=C(C)/C=C/C(=O)O)/C=C/C(=O)O | 14% | -3%[21.7 µM] | . | . | -4% | -6%
CN(C)/C=C(/C#N)C(=O)c1cccc(Oc2ccc(C(C)(C)C)cc2)c1 | -8% | -2% | -4 | -3% | 22µM* | -2%
